Test system: Neuregulin-1 EGF-like domain
Experiment: binders of neuregulin-1 EGF-like domain, primary screen, biochemical, small-molecule microarray, 635 nm fluorescence (AID 1081);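 note: binding of the protein to compounds printed on small-molecule microarray slides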
Conditions: small-molecule microarray binding, higher = more signal

In order of rising composite z-score:
1. C=CCC(OC(C)=O)[C@@H]1[C@@H](N(Cc2cc3ccccc3o2)C(=O)c2ccc(C)cc2)c2cc(OCCCO)ccc2N1C(=O)c1ccc(-c2ccccc2)cc1 (stereo not given in full)  -0.491
2. C=CCC(OC(C)=O)[C@@H]1[C@@H](N(Cc2ccc(-c3ccccc3)cc2)C(=O)c2ccc(C)cc2)c2cc(OCCCO)ccc2N1C(=O)c1ccc2ccccc2n1 (stereo not given in full)  -0.325
3. COCCCNC(=O)[C@@]1(Sc2ccc(C)cc2)CC(=O)N(Cc2ccccc2)[C@@H]1c1ccc(CO)cc1  -0.233
4. Cc1ccc(F)cc1S(=O)(=O)N[C@@H]1CCN(Cc2ccc(C(F)(F)F)cc2)C1  -0.19
5. O=C1OCCC=C[C@H]2OC34C=CCN(c5ccc6ccccc6c5)C(=O)[C@H]3N(CCCCCCO)C(=O)[C@@H]4C12 (stereo not given in full)  0.193
6. CN(C)CCCC[C@@H]1NC(=O)[C@@H]2C[C@H](C(=O)NCCCCCN)[C@H](c3ccc(O)cc3)N2C1=O  0.293
7. C=CCCN(CC#C[C@H]1Oc2ccccc2S(=O)(=O)N2CCC[C@@H]12)S(=O)(=O)c1ccc(C)cc1  0.476
8. COc1ccc([Si](C)(C)[C@H]2[C@H](CCO)O[C@@]3(C(=O)N(Cc4ccccc4)c4ccc(N5C(=O)COc6ccccc65)cc43)[C@@H]2C)cc1  0.487
9. COc1ccc([Si](C)(C)[C@@H]2[C@@H](CCO)O[C@]3(C(=O)N(Cc4ccc(N5C(=O)c6cccc7cccc5c67)cc4)c4ccccc43)[C@H]2C)cc1  0.695
10. CC(C)NC(=O)[C@@]1(c2ccc([N+](=O)[O-])cc2)CC(=O)N(C(C)C)[C@@H]1c1ccc(CO)cc1  0.697
11. O=C(NCC(O)CO)[C@@]1(Cc2ccccc2)COC(c2ccc(OCCCO)cc2)=N1 (stereo not given in full)  0.698
12. CC(C)(C)OC(=O)CC[C@]1(C(=O)NCC(O)CO)N=C(c2ccc(OCCCO)cc2)O[C@H]1c1ccccc1CN=[N+]=[N-] (stereo not given in full)  0.722
13. C[n+]1ccc2ccc(O)cc2c1  0.767
14. CN1C(=O)C2C=CC(C(O)c3ccccc3)N(NC(=O)OC(C)(C)C)C2C1=O (stereo not given)  0.792
15. COc1ccc([Si](C)(C)[C@H]2[C@H](CC(=O)N3Cc4ccccc4C[C@H]3CO)O[C@@]3(C(=O)N(Cc4cccc(I)c4)c4ccccc43)[C@@H]2C)cc1  0.853
16. C=C(CCCC)/C(=C/C[C@H](OC(C)=O)c1ccc(CO)o1)c1cc(C(=O)OC)ccc1OC  0.888
17. [N-]=[N+]=NCc1ccccc1C[C@]1(C(=O)NCc2ccccc2)COC(c2ccc(OCCCO)cc2)=N1  0.931
18. C=C(C(=O)CC[C@H](OC(=O)c1cccnc1)c1ccccc1OCCO)C(C)C  0.962
19. COc1ccc([Si](C)(C)[C@@H]2[C@@H](CCO)O[C@]3(C(=O)N(Cc4cccc(N5CCCCC5=O)c4)c4ccccc43)[C@H]2C)cc1  0.967
20. [N-]=[N+]=NCc1ccccc1[C@H]1OC(c2ccc(OCCCO)cc2)=N[C@@]1(Cc1ccccc1)C(=O)O  0.97
21. NC(=O)NCC#Cc1ccc2c(c1)[C@]1(C(=O)N2)[C@H](C(=O)NC[C@H](O)c2ccccc2)[C@H]2C(=O)O[C@H](c3ccccc3)[C@H](c3ccccc3)N2[C@@H]1c1ccccc1OCCO  0.997
22. O=C1C2C=CC(C(O)c3ccccn3)N(Nc3ccccc3F)C2C(=O)N1c1ccccc1 (stereo not given)  1.02
23. [N-]=[N+]=NCc1ccccc1C[C@@]1(C(=O)NCc2ccccc2)N=C(c2ccc(OCCCO)cc2)O[C@@H]1c1ccccc1CN=[N+]=[N-]  1.05
24. CCOC(=O)N1C(c2ccc(OCCCO)cc2)=NC(C(=O)OC)N1C(=O)OCC (stereo not given)  1.14
25. COc1ccc(C(=O)Nc2cccc(CN3C(=O)[C@@]4(O[C@@H](CCn5cc([C@H](O)c6ccccc6)nn5)[C@H]([Si](C)(C)c5ccc(OC)cc5)[C@H]4C)c4ccccc43)c2)cc1  1.14
26. COc1cc2c(cc1O)C(c1ccc(CN3CCCC3)cc1)N(Cc1sc3ccccc3c1Cl)CC2 (stereo not given)  1.17
27. C=CCOC(=O)[C@@H]1[C@H]2C(=O)O[C@H](c3ccccc3)[C@H](c3ccccc3)N2[C@H](c2ccc(OCCOC(=O)[C@H]3C[C@H]4C(=O)N[C@@H](CCCC[N+](C)(C)C)C(=O)N4[C@H]3c3cccc(OCCO)c3)cc2)[C@@]12C(=O)Nc1ccc(I)cc12  1.17
28. Cc1ccc(N2C(=O)c3ccccc3[C@@H](C(=O)NC(C)C)[C@@H]2c2ccc(CO)cc2)nc1  1.27
29. COC(=O)[C@@]1(Cc2ccc(OC)cc2)[C@H]2c3cc(C(=O)N(C)C)n(Cc4ccc(OC)c(OC)c4)c3C[C@H]2CN1C(=O)c1ccccc1  1.28
30. CO[C@H]1O[C@H](CO)[C@@H](OC(=O)Nc2cccc(F)c2)[C@H](OC(=O)Nc2ccccc2-c2ccccc2)[C@@H]1OC(=O)Nc1ccccc1-c1ccccc1  1.29
31. C=CC[C@@]1(C(=O)NCCN2CCOCC2)N=C(c2ccc(OCCCO)cc2)O[C@@H]1c1ccccc1CN=[N+]=[N-]  1.29
32. NC(=O)[C@@]1(CCS(=O)(=O)c2ccccc2)N=C(c2ccc(OCCCO)cc2)O[C@H]1c1ccccc1  1.3
33. O=C1OCC=C[C@H]2OC34C=CCN(c5ccc6ccccc6c5)C(=O)[C@H]3N(CCO)C(=O)[C@@H]4[C@@H]12 (stereo not given in full)  1.39
34. O=C1OCC=C[C@H]2OC34C=CCN(c5ccc(Cl)cc5)C(=O)[C@H]3N(CCCO)C(=O)[C@@H]4[C@@H]12 (stereo not given in full)  1.41
35. CC(=O)NCCCC[C@@H]1NC(=O)[C@@H]2C[C@H](C(=O)NCc3ccc(F)cc3)[C@H](c3ccc(O)cc3)N2C1=O  1.47

— PubChem BioAssay
